Compound activity as filed in PubChem BioAssay.
D2 antagonist – antagonists of human D2 dopamine receptor | AID 485344 | HEK293 TREx D2 cells, calcium flux, dopamine EC80 | P14416 | inhibition, % at 10 µM | 340,000 compounds, 2% hits; in the data active = inhibition above about 30%; inactive = below that, where a call was filed; note: 0% is about no effect
Target sequence (P14416 whole entry, looked up): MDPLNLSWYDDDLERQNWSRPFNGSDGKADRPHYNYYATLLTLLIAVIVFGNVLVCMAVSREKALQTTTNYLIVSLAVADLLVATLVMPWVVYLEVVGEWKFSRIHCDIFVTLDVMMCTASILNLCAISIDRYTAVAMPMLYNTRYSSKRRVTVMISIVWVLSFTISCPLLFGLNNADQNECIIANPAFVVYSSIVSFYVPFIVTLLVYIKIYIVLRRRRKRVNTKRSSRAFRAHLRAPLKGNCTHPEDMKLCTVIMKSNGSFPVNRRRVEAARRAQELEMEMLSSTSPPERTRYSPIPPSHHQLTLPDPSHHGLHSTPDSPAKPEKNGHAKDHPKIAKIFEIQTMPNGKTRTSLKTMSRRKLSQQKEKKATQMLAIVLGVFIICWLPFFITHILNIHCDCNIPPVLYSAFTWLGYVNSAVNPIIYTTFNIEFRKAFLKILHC
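Cells plated overnight at 30 C with tetracycline; no-wash calcium dye, 30–90 min RT; 10 s baseline; compound pinned; 180 s read; EC80 dopamine added; another 180 s read.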
D2 PAM-1 – positively modulates the human D2 dopamine receptor allosterically; P14416; potentiation, % at 10 µM; HEK293 T-REx D2, calcium flux, EC20 dopamine potentiation; 340,000 compounds, 0.34% hits;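 active = potentiation over 3 SD above the plate norm, cut at about 30% in these data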; note: 0% is about no effect
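Tetracycline-induced HEK293 T-REx cells force-coupled to calcium signalling expressed D2; compounds were pin-added after a 10 s baseline, read kinetically 180 s, then an EC20 dopamine challenge followed with a further 180 s calcium read.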
D2 ag-1 – activates the human D2 dopamine receptor | AID 485358 | activation, % at 2 µM | HEK293 T-REx D2 cells, calcium flux agonist mode | 340,000 compounds, 0.53% hits;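 active = activation over 3 SD above normal in the single-dose calcium agonist read, cut at about 30% in these data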; note: 0% is about no effect
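Tetracycline-induced HEK293 Trex cells with D2 receptor force-coupled to calcium signaling, plated overnight at 30 C and loaded with no-wash calcium dye. Calcium flux read kinetically for 180 s after compound addition; responses flag agonists.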
D2 ag-2 – activates the human D2 dopamine receptor. P14416. DiscoveRx PathHunter D2 beta-arrestin, luminescence, 90 min; 100% = 57 uM dopamine signal. activation, % (test concentration not listed). 360,000 compounds, 0.084% hits; in the data active = activation above about 40%
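DiscoveRx PathHunter D2 beta-arrestin cells (2,100/well) attached overnight, then compound-stimulated 90 min at 37 C in HBSS/10 mM HEPES/0.1% Tween-20 buffer; beta-galactosidase complementation read by luminescence after 1 h at ambient temperature. Dopamine 57 uM final (EC100) as control.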
D2 PAM-2 – potentiates the human D2 dopamine receptor allosterically; P14416; potentiation, % (test concentration not listed); DiscoveRx D2 beta-arrestin cells, luminescence, 90 min; 100% = 57 uM dopamine signal; 360,000 compounds, 0.23% hits; in the data active = potentiation above about 50%
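D2 cells co-treated with compound plus 50 nM dopamine (EC20) for 90 min at 37 deg C to detect potentiation. Beta-arrestin recruitment was read as enzyme-fragment luminescence after 1 h at ambient temperature. Full response was set by 57 uM dopamine.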
* marks the source's active call; other numbers are inactive results. The list is not random: actives were taken first. Their share in the collection is about 2.4%.

`COc1ccc(C/C(N)=N/OC(=O)C(c2ccccc2)c2ccccc2)cc1OC` gave D2 antagonist -17, D2 PAM-1 0, D2 ag-1 1, D2 ag-2 7 and D2 PAM-2 50*.
For COc1ccc(-c2cc(C(=O)Oc3ccccc3)c3cc(C)ccc3n2)cc1 the results were D2 PAM-1 4 and D2 ag-1 1.
Screening CC(C)(C)c1ccc(CSc2nc3c(c(=O)[nH]2)CCCC3)cc1 returned D2 PAM-1 8 and D2 ag-1 -2.
COc1ccc(/C=C2/N=C(SCC(=O)Nc3cc(C)on3)N(c3ccccc3)C2=O)cc1 was read as D2 antagonist 32*, D2 PAM-1 1, D2 ag-1 -1, D2 ag-2 0 and D2 PAM-2 7.
`COc1ccc(F)cc1C(=O)C1CCCN(Cc2c[nH]c3ccccc23)C1` (stereo not given) gave D2 antagonist 67*, D2 PAM-1 -20, D2 ag-1 0, D2 ag-2 -3 and D2 PAM-2 -2.
Screening Cc1ccc(CN=c2c([N+](=O)[O-])nn(-c3cccc(Cl)c3)n2O)cc1 returned D2 antagonist 3, D2 PAM-1 0, D2 ag-1 -5, D2 ag-2 inconclusive and D2 PAM-2 inconclusive.
For Cc1cc(C)c(NC(=O)CSc2nc3ccccc3c3nc(CCn4cncc4C)nn23)c(C)c1 the results were D2 PAM-1 -14 and D2 ag-1 0.
Screening CCOC(=O)C1CCN(Cc2ccc(C(=O)OC)cc2)CC1 returned D2 antagonist -9, D2 PAM-1 -24, D2 ag-1 0, D2 ag-2 2 and D2 PAM-2 -18.
`Cc1ccccc1OCCCCCNCCO` gave D2 antagonist -1, D2 PAM-1 -7, D2 ag-1 0, D2 ag-2 0 and D2 PAM-2 -9.
Screening COC(=O)c1[nH]c2ccccc2c1NC(=O)C(C)N1CCOCC1 (stereo not given) returned D2 PAM-1 0, D2 ag-2 -3 and D2 PAM-2 -1.
For COc1cccc(C(NC(C)=O)c2nc(-c3ccccc3C)cs2)c1 (stereo not given) the results were D2 ag-2 78* and D2 PAM-2 -3.
CCOc1ccc(-c2cc(C(=O)Oc3ccc(C#N)cc3)no2)cc1 was read as D2 PAM-1 7 and D2 ag-1 1.
Screening CC(=O)Nc1ccc(C(=O)COC(=O)c2cccs2)c(F)c1 returned D2 antagonist 35*, D2 PAM-1 1, D2 ag-1 0, D2 ag-2 -2 and D2 PAM-2 3.
Screening CCN(CC)c1ccc2cc(-c3nnc(-c4ccncc4)o3)c(=O)oc2c1 returned D2 antagonist 66*, D2 ag-1 88*, D2 ag-2 -1 and D2 PAM-2 -12.
CC(=NCCc1ccccc1)C1=C(O)CSC1=O was read as D2 antagonist -12, D2 PAM-1 1, D2 ag-1 35*, D2 ag-2 0 and D2 PAM-2 inconclusive.
For COc1cc(OC)cc(C(=O)N2CCN(c3ccccc3F)CC2)c1 the results were D2 antagonist 31*, D2 PAM-1 0, D2 ag-1 1, D2 ag-2 -3 and D2 PAM-2 -7.
CCOC(=O)c1c(C)[nH]c(C)c1S(=O)(=O)N1CCC(C(=O)N2CCN(c3cccc(C)c3C)CC2)CC1 was read as D2 PAM-1 6 and D2 ag-1 0.
Screening Cc1ccc(Cl)cc1NC(=O)c1sc2nc(-c3ccccc3)cn2c1C returned D2 PAM-1 -18.
COc1ccc(C(=O)C[n+]2cccc(C)c2C)cc1[N+](=O)[O-] was read as D2 antagonist 59*, D2 PAM-1 -35, D2 ag-1 0, D2 ag-2 -5 and D2 PAM-2 -4.
`Cc1ccc(CNC(=O)CC(C)CC2=NS(=O)(=O)c3ccccc3N2)cc1` (stereo not given) gave D2 PAM-1 -9 and D2 ag-1 0.
